# An excerpt weighted towards active compounds, which were near 3.1% of everything screened.
# MITF TRPM1 inh – MITF TRPM1 promoter inhibition in SK-MEL-5 cells. SK-MEL-5 TRPM1 promoter luciferase, 24 h. inhibition, % at 12.5 µM. actives 0.83% (n = 330,000). AID 488899;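 active = mean inhibition across replicates of 60% or more, whatever share of single replicates reaches that level; inconclusive = some that reach 60%, reason not given; inactive = mean inhibition across replicates below 60%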
# HIF-2a block – blocks HIF-2a reporter activity. 786-0 RCC cells HIF-2a reporter, luciferase luminescence, overnight. inhibition, % at 18.8 µM. actives 0.72% (n = 360,000);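 active = inhibition of the luminescence signal of 40% or more relative to plate controls, in a single-dose primary screen at 18.75 µM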
# Peg3 prom inh-1 – inhibitors of Peg3 promoter; HeLa PEG-Prom luciferase reporter, luminescence, overnight; inhibition, % at 20 µM; actives 1.7% (n = 360,000);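 active = inhibition of at least 50% at 20 µM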
# ABHD5-PLIN5 inh – inhibitors of human ABHD5-perilipin-5 interaction | AID 602281 | inhibition, % at 4 µM | actives 0.78% (n = 360,000) | Split G. princeps luciferase complementation, luminescence, 4 h | Q00G26+Q8WTS1;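 active = inhibition above the mean inhibition across every tested compound plus 3 SD, cut at about 22% in these data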;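 also: 0% = DMSO only wells and the 100% control is not disclosed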
# Target sequence (Q00G26 whole entry, looked up): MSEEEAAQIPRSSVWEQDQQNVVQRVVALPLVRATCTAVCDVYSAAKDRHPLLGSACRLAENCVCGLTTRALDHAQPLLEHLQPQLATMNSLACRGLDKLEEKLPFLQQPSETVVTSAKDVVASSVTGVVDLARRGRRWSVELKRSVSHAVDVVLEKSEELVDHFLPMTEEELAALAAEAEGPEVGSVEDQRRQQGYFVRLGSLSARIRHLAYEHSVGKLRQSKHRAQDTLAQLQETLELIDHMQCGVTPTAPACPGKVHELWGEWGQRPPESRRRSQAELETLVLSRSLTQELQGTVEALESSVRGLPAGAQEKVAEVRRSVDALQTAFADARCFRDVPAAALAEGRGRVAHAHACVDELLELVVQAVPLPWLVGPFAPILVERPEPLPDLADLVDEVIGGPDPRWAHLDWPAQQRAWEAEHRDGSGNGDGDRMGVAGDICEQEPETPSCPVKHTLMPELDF
# Target sequence (Q8WTS1 whole entry, looked up): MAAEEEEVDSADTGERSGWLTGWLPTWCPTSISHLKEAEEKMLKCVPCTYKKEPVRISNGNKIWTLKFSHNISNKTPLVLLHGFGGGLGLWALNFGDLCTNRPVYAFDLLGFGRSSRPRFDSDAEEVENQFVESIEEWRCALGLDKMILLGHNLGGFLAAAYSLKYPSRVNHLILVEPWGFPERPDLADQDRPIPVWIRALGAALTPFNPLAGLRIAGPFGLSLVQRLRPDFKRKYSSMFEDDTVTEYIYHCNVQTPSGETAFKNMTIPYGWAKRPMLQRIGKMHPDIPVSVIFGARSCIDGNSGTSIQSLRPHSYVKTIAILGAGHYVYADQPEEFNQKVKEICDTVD
# KKLEB tox – reduces viability of KKLEB cystic fibrosis airway cells; KKLEB CF airway cells viability, ATPlite luminescence, overnight; stronger effect = lower value; cells stimulated with P. aeruginosa culture filtrate; activity change (cytotoxicity), % at 5 µM; actives 0.36% (n = 360,000); AID 602141;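 active = corrected activity change at or below -50% at 5 µM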
# CF NFkB inh – blocks PAF-induced NF-kB reporter in cystic fibrosis cells. AID 588850. inhibition, % at 5 µM. KKLEB NF-kB-GFP reporter, GFP fluorescence overnight. actives 0.86% (n = 360,000);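 active = at least 50% inhibition at 5 µM, scaled per plate between neutral and stimulator controls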;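 also: PAF is a Pseudomonas aeruginosa culture filtrate used as stimulus; plate controls were PAF-stimulated DMSO wells for no effect and unstimulated DMSO wells for full effect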
# Peg3 prom inh-2 – confirmation of Peg3 promoter inhibitors | shares compounds with Peg3 prom inh-1 | HeLa PEG-Prom luciferase reporter, luminescence, overnight | inhibition, % at 20 µM | actives 84% (n = 1,300) | AID 602417;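 active = at 20 µM dose, 40% or more inhibition averaged across four replicates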
# The depositor's hits bear a star; ? = inconclusive; nt = no result shown.
SMILES,MITF TRPM1 inh,HIF-2a block,Peg3 prom inh-1,ABHD5-PLIN5 inh,KKLEB tox,CF NFkB inh,Peg3 prom inh-2
CCOC(=O)C(C(C)C)C(N)Cc1ccc(F)cc1 (stereo not given),-13.9,19.2,5.7,-2.0,10.6,-3.3,nt
COc1cccc(NC(=O)CN(C)C(=O)c2cccnc2Nc2cccc(C(F)(F)F)c2)c1,27.7,8.6,69.3*,-11.7,-8.0,-17.7,72.9*
CCN(CC)c1c([N+](=O)[O-])ncn1C,3.5,0.4,4.2,0.5,3.0,8.8,nt
Cc1ccc2c(c1)S/C(=C\c1cccc[n+]1C)N2CCO,9.0,-0.2,2.1,0.6,0.6,-1.6,nt
CCOc1cccc(/C=C/c2ccc3cccc(O)c3n2)c1OC,-7.7,-330.8,-18.1,-9.8,0.8,-52.9,nt
CCOc1ccccc1NC(=O)CSc1nc(=O)n(CCCN2CCOCC2)c2c1CCCC2,2.9,2.0,0.0,-6.0,3.9,-4.3,nt
CCOc1ccc2c(ccc(/C=C/c3cc(C)c4cccnc4c3O)[n+]2C)c1,74.5*,25.7,100.8*,25.6*,-5.1,43.0,84.1*
CC(C)n1cc(CN2CCC(C(=O)Nc3cccc(-c4cccc(Cl)c4)c3)CC2)cn1,38.3,16.0,110.6*,10.0,-19.1,12.3,98.1*
CC(=O)OCC(=O)C1=CCC2C3CCC4=CC(=O)C=CC4(C)C3(F)C(OC(C)=O)CC12C (stereo not given),30.6,21.0,20.4,1.0,-3.5,36.5,nt
CCN1C(=O)C(=Cc2cccc(OC)c2Oc2ccc([N+](=O)[O-])cc2[N+](=O)[O-])SC1=S,88.2*,5.8,108.5*,4.9,-84.3*,88.3*,72.4*
O=C(CC1SC2=NCCN2C1=O)Nc1ccccc1 (stereo not given),3.0,27.9,15.8,-4.3,6.4,13.1,nt
Cc1nc(SCC(=O)NCCN2C(=O)CSC2=O)nc(C)c1C,2.3,8.4,7.0,-1.1,2.3,-5.8,nt
COc1ccc(NC(=O)N(C)[C@H]2C[C@H]3c4[nH]c5ccc(-c6cccc(C)c6)cc5c4CCN3C[C@H]2[C@H](C)O)cc1,nt,-13.8,92.3*,14.4,-28.4,43.6,53.1*
COC(=O)C1CSC(C(=O)OC)N1C(=O)CN1CCN(c2ccc(OC)cc2)CC1 (stereo not given),-6.2,3.8,1.3,0.7,-8.4,19.2,nt
O=C1c2ccccc2C(=O)N1c1ccc(Cc2ccncc2)cc1,-11.3,0.5,1.4,3.4,11.3,-17.2,nt
CC(=O)Nc1ccc(Nc2nc(C)c([N+](=O)[O-])c(Nc3ccccc3)n2)cc1,42.8,28.1,63.9*,3.6,-8.0,9.6,56.1*
Cc1onc(-c2ccc(Cl)cc2Cl)c1-c1csc(N/N=C/c2ccccc2Cl)n1,-8.2,27.8,65.2*,-2.6,-26.4,19.9,37.5
Nc1cccc2nc3ccccc3cc12,84.7*,5.1,95.3*,8.4,-8.3,-88.6,99.5*
COc1ccc(N(CC(=O)Nc2ccc(F)cc2F)S(=O)(=O)c2c(C)nn(C)c2C)cc1,-5.8,5.4,6.2,5.0,-2.9,1.8,nt
COc1ccc(C23CC4CC(CC(C4)C2)C3)cc1C(=O)NCCN(C)C,53.0,17.7,50.8*,4.9,-7.3,6.7,75.3*
Cc1cc(C)c2nc(N3CCC(C(=O)NCC4CCCO4)CC3)sc2c1 (stereo not given),-21.3,-50.3,-34.9,-2.5,17.6,-5.5,nt
COc1ccccc1NC(=O)CNC(=O)c1ccc([N+](=O)[O-])cc1,5.1,10.6,12.8,-1.9,5.4,-12.6,nt
OCCNc1c2ccccc2nc2ccccc12,87.7*,-7.0,98.1*,1.2,6.9,-127.1,94.7*
Cc1ccc(Cn2c(=N)n(CC(=O)c3ccccc3)c3ccccc32)cc1,0.9,9.7,92.4*,6.1,-14.7,12.0,86.1*
COC(=O)c1ccc(CNC(=O)Cn2cnc3c(NCc4ccccc4)ncnc32)cc1,2.1,-4.1,63.3*,1.2,2.9,-13.7,47.1*
SMILES,MITF TRPM1 inh,HIF-2a block,Peg3 prom inh-1,ABHD5-PLIN5 inh,KKLEB tox,CF NFkB inh,Peg3 prom inh-2
C(=Cc1nc2ccccc2o1)c1ccc2c(c1)OCO2,nt,-2.8,-34.1,-4.2,-41.9,-39.1,nt
COc1cc(C2NC(=O)NC(c3ccccc3)=C2C(C)=O)c(Br)c(Br)c1O (stereo not given),0.9,8.6,1.9,6.5,2.0,19.3,nt
Cc1ccc(-c2nc3ncccc3o2)cc1NC(=O)Cc1ccc(Cl)cc1,-9.2,-2.5,51.1*,-1.1,-4.4,-5.7,25.1
Cc1cc(C)c2nc(N(CCCN(C)C)C(=O)c3ccc(S(=O)(=O)N4CCCCCC4)cc3)sc2c1,18.7,-26.3,79.6*,14.0,-15.5,11.8,99.0*
CC(C)c1ccc(NC(=O)CSc2nc(-c3ccccc3F)nc3nc[nH]c23)cc1,5.3,18.2,59.6*,-8.6,0.9,9.9,25.2
CC[C@]12c3[nH]c4ccc(OC)cc4c3CCN1C(=O)C(CC(=O)NCC13CC4CC(CC(C4)C1)C3)C[C@@H]2C(=O)N1CCN(C(=O)c2ccco2)CC1 (stereo not given in full),10.7,-2.7,14.1,-1.2,-5.2,9.8,nt
COc1ccc(C2c3c(ncn(CCCN4CCOCC4)c3=N)Oc3ccc4ccccc4c32)cc1OC (stereo not given),79.8*,9.5,69.2*,7.7,8.0,27.0,85.5*
NCC(c1ccccc1)c1c[nH]c2ccccc12 (stereo not given),17.6,2.1,-3.5,8.0,-9.7,-0.4,nt
O=[N+]([O-])CC1(n2nc3ccccc3n2)CCCCC1,0.7,6.6,66.8*,-9.3,-47.4,46.0,-1.9
O=C(Nc1ccc(C(=O)NC2CCCCC2)cc1)c1cccnc1,6.7,7.6,4.2,-0.1,1.6,17.0,nt
O=C(N/C(=C\c1ccc(Br)cc1)C(=O)N1CCCC1)c1ccccc1F,6.1,13.9,11.5,2.0,4.9,3.0,nt
COc1cc(NCCCCC(C)N)c2nccc(C)c2c1 (stereo not given),nt,21.9,6.8,-3.1,10.4,44.7,nt
NS(=O)(=O)c1ccc(CCNC(=O)c2cc(-c3cccs3)nc3ccccc23)cc1,8.3,-9.7,53.9*,2.5,0.0,-16.0,41.1*
Cc1ccc2nc(/C(C#N)=C\c3ccc([N+](=O)[O-])o3)[nH]c2c1,92.4*,-31.2,105.5*,-10.3,-67.9*,12.4,84.3*
Cc1ccc(-c2nn3c(-c4ccco4)nnc3c3ccccc23)cc1S(=O)(=O)NCC1CCCO1 (stereo not given),4.5,5.0,55.8*,3.8,-5.5,-112.7,31.8
Cc1cccc(C)c1NC(=O)CN1CCN(C(=O)c2cc(C3CC3)nn2-c2ccccc2)CC1,nt,13.9,18.9,-0.8,0.2,-11.4,nt
O=C1CC(N2C(=O)/C(=C/C=C/c3ccccc3)SC2=S)C(=O)N1c1ccccc1 (stereo not given),-10.2,17.9,15.4,3.3,7.2,-13.2,nt

# Assay outcomes deposited in PubChem BioAssay by several laboratories.
